Experimental data taken from PubChem BioAssay (EPA / NIEHS).
Values joined by “and” are separate entries in the source; they are usually repeats but may differ in a detail not shown here. Equal values may be shown once. Inconclusive results are not listed. Where a structure was tested more than once in an assay, its records may differ in their call. Active and inactive are the calls of the source. How the source made its calls, unless noted: active means hit-call score of the fitted dose curve at least 0.9, where 1 is the maximum; inactive means score below 0.9.

Tests used:
[1] = BSK_4H_Eotaxin3: BioMAP Diversity Plus: 4H Assay for Eotaxin 3 Biomarker Activity (AID 2283000); conditions: primary human endothelial cells (HUVEC); actives raise or lower the signal
How it was run: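 Chemicals were added to human umbilical vein endothelium cultures, and Eotaxin-3 was quantified by ELISA at 24 h. Values were derived by bidirectional fitting with DMSO serving as negative control and activity baseline.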

[2] = target: human Peroxisome Proliferator-activated Receptor alpha (PPARa), PPARA (gene 5465) (UniProt Q07869); test: ATG_PPARa_TRANS: Attagene TRANS-FACTORIAL HepG2 Assay for human Peroxisome Proliferator-activated Receptor alpha (PPARa) (AID 2283001; active means hit-call score of the fitted dose curve at least 0.9, where 1 is the maximum)
How it was run: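 Read-out is fluorescence of reporter cDNA fragments resolved by capillary electrophoresis after RT-PCR. Human HepG2 liver cells carried transfected PPARa-Gal4 chimera and GAL4-UAS reporter units, treated 24 h; activity scored as increase over DMSO.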

[3] = read-out: Intercellular Adhesion Molecule 1 (ICAM1), ICAM1 (gene 3383); test: BSK_3C_ICAM1: BioMAP Diversity Plus: 3C Assay for Intercellular Adhesion Molecule 1 (ICAM1) Biomarker Activity (AID 2283003); conditions: primary human endothelial cells (HUVEC); actives raise or lower the signal
How it was run: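 ICAM-1 levels measured by ELISA after HUVEC cultures in the 3C system had been dosed for 24 h. Gain or loss of signal relative to DMSO was fitted in both directions.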

[4] = target: Retinoic acid receptor alpha (Homo sapiens) (UniProt P10276); test: ATG_RARa_TRANS: Attagene TRANS-FACTORIAL HepG2 Assay for human Retinoic Acid Receptor alpha (RARa) (AID 2283005; active means hit-call score of the fitted dose curve at least 0.9, where 1 is the maximum)
How it was run: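 Reporter transcripts, measured by RT-PCR with fluorescent labeling and capillary electrophoresis after 24 h dosing, reflect activity of an exogenous human RARa–GAL4 fusion in transiently transfected HepG2. Fitted for increase relative to DMSO.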

[5] = BSK_3C_Proliferation: Cell Proliferation Assessment in the BioMAP Diversity Plus: 3C Assay (AID 2283006); conditions: primary human endothelial cells (HUVEC);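 on AC50: potency may reflect either rise or fall in cell number versus DMSO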
How it was run: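 Read-out is total protein by SRB absorbance at 560 nm, taken as a proxy for relative cell number. Primary human umbilical vein endothelium cultured below confluence was dosed for 48 h, TCA-fixed and SRB-stained; curves were fitted bidirectionally versus DMSO.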

[6] = target: Nuclear receptor subfamily 1 group I member 2 (Homo sapiens) (UniProt O75469); test: ATG_PXR_TRANS: Attagene TRANS-FACTORIAL HepG2 Assay for human Pregnane X Receptor (PXR) (AID 2283008; active means hit-call score of the fitted dose curve at least 0.9, where 1 is the maximum)
How it was run: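 HepG2 cells transiently transfected with GAL4-UAS reporter units and PXR-Gal4 chimera, exposed 24 h. Reporter mRNA quantified by RT-PCR, fluorescent labelling, HpaI digestion and capillary electrophoresis; gain of signal vs DMSO.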

[7] = target: human Retinoic Acid Receptor gamma (RARg), RARG (gene 5916) (UniProt P13631); test: ATG_RARg_TRANS: Attagene TRANS-FACTORIAL HepG2 Assay for human Retinoic Acid Receptor gamma (RARg) (AID 2283009; active means hit-call score of the fitted dose curve at least 0.9, where 1 is the maximum)
How it was run: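 Transient transfection of HepG2 with multi-reporter constructs, then 24 h chemical treatment. Total RNA isolated, reverse-transcribed, PCR-amplified, fluorescently labelled and resolved by capillary electrophoresis; activity scored as mRNA induction versus DMSO.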

[8] = target: human RAR-related Orphan Receptor beta (RORb), RORB (gene 6096) (UniProt Q92753); test: ATG_RORb_TRANS: Attagene TRANS-FACTORIAL HepG2 Assay for human RAR-related Orphan Receptor beta (RORb) (AID 2283010; active means hit-call score of the fitted dose curve at least 0.9, where 1 is the maximum)
How it was run: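 Readout is reporter-gene mRNA induction, detected as fluorescence after RT-PCR and capillary electrophoresis, fitted for gain of signal against DMSO controls. Transiently transfected HepG2 liver cells carrying GAL4-UAS reporter constructs were treated for 24 hours.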

[9] = target: human RAR-related Orphan Receptor gamma (RORg), RORC (gene 6097) (UniProt P51449); test: ATG_RORg_TRANS: Attagene TRANS-FACTORIAL HepG2 Assay for human RAR-related Orphan Receptor gamma (RORg) (AID 2283011; active means hit-call score of the fitted dose curve at least 0.9, where 1 is the maximum)
How it was run: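 First, HepG2 liver cells were transfected with GAL4-UAS-driven reporter constructs and the RORg-Gal4 fusion. Next, they were treated with chemical for 24 h. Finally, reporter mRNA was quantified by RT-PCR and capillary electrophoresis, with upward activity fitted against DMSO.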

[10] = target: Retinoic acid receptor RXR-alpha (Homo sapiens) (UniProt P19793); test: ATG_RXRa_TRANS: Attagene TRANS-FACTORIAL HepG2 Assay for human Retinoid X Receptor alpha (RXRa) (AID 2283012; active means hit-call score of the fitted dose curve at least 0.9, where 1 is the maximum)
How it was run: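 Transient transfection of human HepG2 with multiple GAL4-UAS reporter constructs; 24 h compound exposure; total RNA isolated, reverse-transcribed, PCR-amplified, 6-FAM labelled, HpaI-cut, resolved by capillary electrophoresis. Positive-direction fit versus DMSO.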

[11] = target: human Retinoid X Receptor beta (RXRb), RXRB (gene 6257) (UniProt P28702); test: ATG_RXRb_TRANS: Attagene TRANS-FACTORIAL HepG2 Assay for human Retinoid X Receptor beta (RXRb) (AID 2283013; active means hit-call score of the fitted dose curve at least 0.9, where 1 is the maximum)
How it was run: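 Transfect HepG2 with GAL4-UAS multi-reporter constructs (chimeric NR-Gal4, TRANS format); dose compound 24 h; isolate RNA, RT-PCR, FAM primer extension, HpaI digest; quantify by capillary electrophoresis; positive direction vs DMSO.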

[12] = read-out: Interleukin-1 alpha (IL1a), IL1A (gene 3552); test: BSK_BE3C_IL1a: BioMAP Diversity Plus: BE3C Assay for Interleukin-1 alpha (IL1a) Biomarker Activity (AID 2283016); conditions: primary human bronchial epithelial cells; actives raise or lower the signal
How it was run: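 BE3C primary human bronchial epithelium; cpd 24 h; IL-1a by ELISA; bidirectional fit vs DMSO; parallel SRB (0.1% SRB, 10% TCA fix, 560 nm) for cytotoxicity.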

[13] = read-out: Monocyte Chemoattractant Protein-1 (MCP1), CCL2 (gene 6347); test: BSK_3C_MCP1: BioMAP Diversity Plus: 3C Assay for Monocyte Chemoattractant Protein-1 (MCP1) Biomarker Activity (AID 2283017); conditions: primary human endothelial cells (HUVEC); actives raise or lower the signal
How it was run: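 ELISA read-out of MCP-1 from human umbilical vein endothelial cell cultures harvested 24 h post-dosing. Gain or loss of signal was fitted relative to DMSO.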

[14] = target: Peroxisome proliferator-activated receptor gamma (Homo sapiens) (UniProt P37231); test: ATG_PPARg_TRANS: Attagene TRANS-FACTORIAL HepG2 Assay for human Peroxisome Proliferator-activated Receptor-gamma (PPARg) (AID 2283007; active means hit-call score of the fitted dose curve at least 0.9, where 1 is the maximum)
How it was run: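 Twenty-four hours after chemical dosing of transiently transfected HepG2 cells, isolated RNA was converted to cDNA, reporter sequences amplified and 6-FAM-labelled, then HpaI-digested and analysed by capillary electrophoresis. Signal increase against DMSO was fitted.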

[15] = read-out: Monocyte Chemoattractant Protein-1 (MCP1), CCL2 (gene 6347); test: BSK_4H_MCP1: BioMAP Diversity Plus: 4H Assay for Monocyte Chemoattractant Protein-1 (MCP1) Biomarker Activity (AID 2283018); conditions: primary human endothelial cells (HUVEC); actives raise or lower the signal
How it was run: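 ELISA read-out of MCP-1 from human vascular endothelial primary cells taken at 24 hours after compound exposure. Activity was fitted in both directions relative to DMSO, which served as negative control.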

[16] = target: human Peroxisome Proliferator-activated Receptor delta (PPARd), PPARD (gene 5467) (UniProt Q03181); test: ATG_PPARd_TRANS: Attagene TRANS-FACTORIAL HepG2 Assay for human Peroxisome Proliferator-activated Receptor delta (PPARd) (AID 2283002; active means hit-call score of the fitted dose curve at least 0.9, where 1 is the maximum)
How it was run: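 Read-out is induced reporter mRNA, quantified by RT-PCR with fluorescent labelling and capillary electrophoresis after 24 h dosing. Cells are HepG2 transiently carrying multiple GAL4-UAS reporter units driven by exogenous NR-GAL4 chimeras; DMSO serves as baseline.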

[17] = read-out: E-selectin (Homo sapiens) (UniProt P16581); test: BSK_3C_Eselectin: BioMAP Diversity Plus: 3C Assay for Eselectin Biomarker Activity (AID 2283015); conditions: primary human endothelial cells (HUVEC); actives raise or lower the signal
How it was run: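 ELISA read-out of E-selectin on endothelial monolayers after 24 h chemical treatment. Human umbilical vein primary cells served as the system, with DMSO defining baseline activity for bidirectional fitting.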

[18] = read-out: Human Leukocyte Antigen - DR isotype (HLADR), HLA-DRA (gene 3122); test: BSK_3C_HLADR: BioMAP Diversity Plus: 3C Assay for Human Leukocyte Antigen - DR isotype (HLADR) Biomarker Activity (AID 2283019); conditions: primary human endothelial cells (HUVEC); actives raise or lower the signal;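 further: ELISA of cell-surface HLA-DR on HUVEC 24 h after dosing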
How it was run: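 ELISA readout of surface HLA-DR on human umbilical vein endothelium, taken 24 h after chemical treatment. Gain- and loss-of-signal were both fitted relative to DMSO.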

[19] = target: human Retinoic Acid Receptor beta (RARb), RARB (gene 5915) (UniProt P10826); test: ATG_RARb_TRANS: Attagene TRANS-FACTORIAL HepG2 Assay for human Retinoic Acid Receptor beta (AID 2283004; active means hit-call score of the fitted dose curve at least 0.9, where 1 is the maximum)
How it was run: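 Transient transfection of HepG2 with multiple reporter units → chemical dosing, 24 h → total RNA isolation → RT with oligo(dT) → reporter-specific PCR, 6-FAM primer extension, HpaI digest → capillary electrophoresis. Positive direction vs DMSO control.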

Measured: AC50

human Peroxisome Proliferator-activated Receptor alpha (PPARa), PPARA (gene 5465), sequence (Q07869 whole entry, looked up, the tested form may be a part): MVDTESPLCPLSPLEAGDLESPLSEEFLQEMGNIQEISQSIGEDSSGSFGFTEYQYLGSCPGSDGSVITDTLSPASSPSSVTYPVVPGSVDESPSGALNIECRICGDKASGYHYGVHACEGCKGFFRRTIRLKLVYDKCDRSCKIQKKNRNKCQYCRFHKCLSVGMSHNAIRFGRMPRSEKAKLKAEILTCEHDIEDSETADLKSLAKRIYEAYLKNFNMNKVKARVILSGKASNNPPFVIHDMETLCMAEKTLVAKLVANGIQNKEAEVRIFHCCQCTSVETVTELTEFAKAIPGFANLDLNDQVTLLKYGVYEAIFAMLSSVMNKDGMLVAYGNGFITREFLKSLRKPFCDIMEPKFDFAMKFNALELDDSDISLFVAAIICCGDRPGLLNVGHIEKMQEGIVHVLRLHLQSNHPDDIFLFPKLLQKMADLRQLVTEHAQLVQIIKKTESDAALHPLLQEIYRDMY
human RAR-related Orphan Receptor gamma (RORg), RORC (gene 6097), sequence (P51449 whole entry, looked up, the tested form may be a part): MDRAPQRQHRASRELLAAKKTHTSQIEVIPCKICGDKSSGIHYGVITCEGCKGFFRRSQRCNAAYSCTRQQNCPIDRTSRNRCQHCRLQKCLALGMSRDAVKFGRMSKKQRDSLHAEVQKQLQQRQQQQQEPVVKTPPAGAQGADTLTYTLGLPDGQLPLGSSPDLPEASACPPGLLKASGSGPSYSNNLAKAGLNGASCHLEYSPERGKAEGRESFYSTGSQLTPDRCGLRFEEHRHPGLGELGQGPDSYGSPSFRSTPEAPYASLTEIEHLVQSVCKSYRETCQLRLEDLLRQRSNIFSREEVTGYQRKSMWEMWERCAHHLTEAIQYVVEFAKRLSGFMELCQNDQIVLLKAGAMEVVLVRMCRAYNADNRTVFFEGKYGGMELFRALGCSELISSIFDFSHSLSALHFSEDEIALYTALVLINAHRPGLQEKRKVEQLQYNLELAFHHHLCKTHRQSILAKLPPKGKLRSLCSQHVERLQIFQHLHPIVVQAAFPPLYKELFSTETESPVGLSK
Retinoic acid receptor RXR-alpha (Homo sapiens), sequence (P19793 whole entry, looked up, the tested form may be a part): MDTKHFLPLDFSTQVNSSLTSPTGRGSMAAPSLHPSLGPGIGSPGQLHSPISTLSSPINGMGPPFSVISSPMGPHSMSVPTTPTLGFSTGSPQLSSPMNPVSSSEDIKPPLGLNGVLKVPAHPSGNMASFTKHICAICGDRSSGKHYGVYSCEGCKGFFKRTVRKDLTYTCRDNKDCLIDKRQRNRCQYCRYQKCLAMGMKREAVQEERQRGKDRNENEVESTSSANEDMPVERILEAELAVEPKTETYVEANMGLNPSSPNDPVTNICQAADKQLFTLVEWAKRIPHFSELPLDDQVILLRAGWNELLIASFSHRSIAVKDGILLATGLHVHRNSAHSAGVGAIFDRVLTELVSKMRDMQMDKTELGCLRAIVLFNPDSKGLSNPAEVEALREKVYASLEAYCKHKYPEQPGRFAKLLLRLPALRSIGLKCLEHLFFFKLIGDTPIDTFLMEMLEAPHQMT
Nuclear receptor subfamily 1 group I member 2 (Homo sapiens), sequence (O75469 whole entry, looked up, the tested form may be a part): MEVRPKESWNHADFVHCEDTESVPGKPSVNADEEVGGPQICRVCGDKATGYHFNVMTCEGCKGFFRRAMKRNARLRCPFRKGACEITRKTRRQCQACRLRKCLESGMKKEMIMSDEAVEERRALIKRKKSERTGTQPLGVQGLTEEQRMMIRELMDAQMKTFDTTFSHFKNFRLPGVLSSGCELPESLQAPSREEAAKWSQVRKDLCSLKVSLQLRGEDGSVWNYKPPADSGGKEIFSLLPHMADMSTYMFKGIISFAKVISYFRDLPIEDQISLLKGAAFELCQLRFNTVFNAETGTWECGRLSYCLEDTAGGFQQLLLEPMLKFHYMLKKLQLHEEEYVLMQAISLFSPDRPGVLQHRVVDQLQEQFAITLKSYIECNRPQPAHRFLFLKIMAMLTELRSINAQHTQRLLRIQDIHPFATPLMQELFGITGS
human Retinoid X Receptor beta (RXRb), RXRB (gene 6257), sequence (P28702 whole entry, looked up, the tested form may be a part): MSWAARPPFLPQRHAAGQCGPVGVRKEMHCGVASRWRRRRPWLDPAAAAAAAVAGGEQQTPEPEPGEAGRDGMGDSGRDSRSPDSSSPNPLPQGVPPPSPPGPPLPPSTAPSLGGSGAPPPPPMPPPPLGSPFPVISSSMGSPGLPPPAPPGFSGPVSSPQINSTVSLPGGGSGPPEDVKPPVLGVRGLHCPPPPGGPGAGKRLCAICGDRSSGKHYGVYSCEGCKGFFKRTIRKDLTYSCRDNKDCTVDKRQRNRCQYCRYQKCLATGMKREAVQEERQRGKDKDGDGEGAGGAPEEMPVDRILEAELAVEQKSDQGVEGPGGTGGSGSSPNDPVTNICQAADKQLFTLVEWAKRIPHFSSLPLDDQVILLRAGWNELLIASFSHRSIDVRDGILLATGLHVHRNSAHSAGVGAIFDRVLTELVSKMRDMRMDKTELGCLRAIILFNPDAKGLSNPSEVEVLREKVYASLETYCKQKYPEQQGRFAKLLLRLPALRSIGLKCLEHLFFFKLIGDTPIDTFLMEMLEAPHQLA
Peroxisome proliferator-activated receptor gamma (Homo sapiens), sequence (P37231 whole entry, looked up): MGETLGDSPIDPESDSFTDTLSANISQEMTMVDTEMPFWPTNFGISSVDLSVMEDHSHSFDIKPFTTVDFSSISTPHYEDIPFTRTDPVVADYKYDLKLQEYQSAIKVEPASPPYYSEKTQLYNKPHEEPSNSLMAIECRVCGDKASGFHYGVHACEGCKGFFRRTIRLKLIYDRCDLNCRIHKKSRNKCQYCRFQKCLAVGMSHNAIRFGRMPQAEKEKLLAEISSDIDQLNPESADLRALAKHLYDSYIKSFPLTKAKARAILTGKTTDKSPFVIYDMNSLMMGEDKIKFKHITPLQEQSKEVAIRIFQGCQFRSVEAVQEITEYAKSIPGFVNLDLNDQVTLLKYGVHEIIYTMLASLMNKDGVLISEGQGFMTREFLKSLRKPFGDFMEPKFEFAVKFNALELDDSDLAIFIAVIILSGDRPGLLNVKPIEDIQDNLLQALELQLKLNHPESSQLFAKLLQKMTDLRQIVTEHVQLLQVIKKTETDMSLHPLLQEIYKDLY
E-selectin (Homo sapiens), sequence (P16581 whole entry, looked up): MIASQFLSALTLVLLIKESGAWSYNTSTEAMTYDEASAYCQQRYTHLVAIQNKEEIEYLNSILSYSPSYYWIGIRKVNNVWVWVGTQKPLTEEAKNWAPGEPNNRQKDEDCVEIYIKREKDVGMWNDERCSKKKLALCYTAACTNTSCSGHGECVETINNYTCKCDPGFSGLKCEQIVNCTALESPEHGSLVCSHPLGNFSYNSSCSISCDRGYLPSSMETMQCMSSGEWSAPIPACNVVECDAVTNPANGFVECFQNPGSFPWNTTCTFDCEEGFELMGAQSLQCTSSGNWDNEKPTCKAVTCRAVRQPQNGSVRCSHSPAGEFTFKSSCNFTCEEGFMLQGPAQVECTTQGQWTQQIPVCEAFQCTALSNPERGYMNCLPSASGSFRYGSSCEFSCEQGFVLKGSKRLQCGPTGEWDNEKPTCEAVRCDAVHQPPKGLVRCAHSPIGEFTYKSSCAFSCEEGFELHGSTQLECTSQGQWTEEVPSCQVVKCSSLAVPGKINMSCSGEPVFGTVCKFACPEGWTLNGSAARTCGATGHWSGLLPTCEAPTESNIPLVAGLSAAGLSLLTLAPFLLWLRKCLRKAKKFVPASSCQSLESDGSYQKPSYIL
human Retinoic Acid Receptor gamma (RARg), RARG (gene 5916), sequence (P13631 whole entry, looked up): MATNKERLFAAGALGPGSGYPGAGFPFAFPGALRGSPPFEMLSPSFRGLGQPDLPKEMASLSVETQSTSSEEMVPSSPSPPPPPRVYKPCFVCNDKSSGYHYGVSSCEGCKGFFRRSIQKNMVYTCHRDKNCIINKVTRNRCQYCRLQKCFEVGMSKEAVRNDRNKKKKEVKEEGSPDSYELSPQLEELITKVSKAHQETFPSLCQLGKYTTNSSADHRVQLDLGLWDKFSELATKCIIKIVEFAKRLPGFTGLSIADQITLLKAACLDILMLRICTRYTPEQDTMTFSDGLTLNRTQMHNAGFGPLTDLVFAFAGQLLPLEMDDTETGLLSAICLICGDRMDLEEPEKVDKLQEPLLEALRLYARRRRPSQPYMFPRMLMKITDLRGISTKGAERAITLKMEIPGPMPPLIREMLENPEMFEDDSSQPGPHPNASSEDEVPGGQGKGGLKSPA
Retinoic acid receptor alpha (Homo sapiens), sequence (P10276 whole entry, looked up, the tested form may be a part): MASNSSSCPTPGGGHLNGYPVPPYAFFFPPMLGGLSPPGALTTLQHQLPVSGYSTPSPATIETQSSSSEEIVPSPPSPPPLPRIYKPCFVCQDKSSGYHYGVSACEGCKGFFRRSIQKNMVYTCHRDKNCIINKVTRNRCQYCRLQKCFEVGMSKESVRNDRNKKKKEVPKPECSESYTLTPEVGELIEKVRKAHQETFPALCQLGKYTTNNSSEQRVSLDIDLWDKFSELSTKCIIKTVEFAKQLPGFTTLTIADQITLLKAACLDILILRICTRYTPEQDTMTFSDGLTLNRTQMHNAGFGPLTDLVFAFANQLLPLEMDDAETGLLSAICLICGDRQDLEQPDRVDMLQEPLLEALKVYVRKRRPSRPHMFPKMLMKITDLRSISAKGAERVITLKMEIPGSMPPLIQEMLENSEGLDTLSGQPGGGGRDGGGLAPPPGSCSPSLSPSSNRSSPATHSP
human Peroxisome Proliferator-activated Receptor delta (PPARd), PPARD (gene 5467), sequence (Q03181 whole entry, looked up, the tested form may be a part): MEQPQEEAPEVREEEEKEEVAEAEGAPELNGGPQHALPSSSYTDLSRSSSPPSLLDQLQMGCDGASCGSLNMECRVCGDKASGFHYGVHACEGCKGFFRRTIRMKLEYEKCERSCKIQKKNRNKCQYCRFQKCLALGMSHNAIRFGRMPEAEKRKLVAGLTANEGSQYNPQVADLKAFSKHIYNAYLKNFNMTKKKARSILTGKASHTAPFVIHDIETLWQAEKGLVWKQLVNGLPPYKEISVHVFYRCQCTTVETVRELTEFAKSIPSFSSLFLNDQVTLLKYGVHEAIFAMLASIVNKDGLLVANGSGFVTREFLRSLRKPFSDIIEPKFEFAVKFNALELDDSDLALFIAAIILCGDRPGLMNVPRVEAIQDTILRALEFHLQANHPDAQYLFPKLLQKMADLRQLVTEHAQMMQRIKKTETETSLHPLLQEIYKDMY

CC(C)c1cccc(C(C)C)c1N
active: [1] 33.1 µM | [11] 71.2 µM
not listed: [14] | [15] | [16] | [17] | [18] | [19]
inactive: all other assays above

C[N+](C)(C)CCCNS(=O)(=O)C(F)(F)C(F)(F)C(F)(F)C(F)(F)C(F)(F)C(F)(F)C(F)(F)C(F)(F)F
inactive: [2] | [3] | [14] | [6] | [7] | [10] | [12] | [13] | [15]
active: [1] 39 µM and 45.1 µM | [5] 43.4 µM and 42.7 µM | [12] 14.3 µM | [13] 30 µM

CC1(C)CC(O)CC(C)(C)N1[O]
active: [17] 0.0621 µM
inactive: [1] | [2] | [16] | [3] | [5] | [14] | [9] | [12] | [13] | [15]

CC(C)CCCCCOC(=O)CS
inactive: [1] | [2] | [3] | [5] | [6] | [11] | [12] | [13] | [18]
active: [14] 19.5 µM

Fc1ccc(Br)cc1
active: [11] 156 µM
not listed: [7] | [8] | [14] | [16] | [18]
inactive: all other assays above
